A number with no mark means an inactive call. Entries that show only a call come without a potency. Calls of active or inactive are those of the source. Calls come from the whole dose curve; as a rule, active = well fitted inhibition curve with a large enough effect in the repeat runs (not every such curve was filed as active); inconclusive = weak or mixed curves; inactive = flat fitted curve, though single readings scatter.

Sequence of Thyrotropin-releasing hormone receptor (Homo sapiens) (P34981 whole entry, looked up): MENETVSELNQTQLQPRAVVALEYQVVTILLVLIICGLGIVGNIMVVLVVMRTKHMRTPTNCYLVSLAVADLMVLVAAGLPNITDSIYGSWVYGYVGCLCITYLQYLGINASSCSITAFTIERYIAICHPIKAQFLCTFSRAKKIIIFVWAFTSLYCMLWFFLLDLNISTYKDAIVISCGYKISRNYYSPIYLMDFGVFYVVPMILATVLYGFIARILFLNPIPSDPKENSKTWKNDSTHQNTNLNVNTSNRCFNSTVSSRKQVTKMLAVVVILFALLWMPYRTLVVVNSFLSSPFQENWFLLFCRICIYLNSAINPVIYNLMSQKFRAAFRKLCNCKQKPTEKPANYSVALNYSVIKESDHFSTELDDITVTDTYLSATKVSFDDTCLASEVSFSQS

For this experiment, the target named is Thyrotropin-releasing hormone receptor (Homo sapiens) (UniProt P34981). Description: qHTS assay to identify small molecule antagonists of the thyrotropin-releasing hormone receptor (TRHR) signaling pathway (AID 1346877). Particulars: TRHR-HEK293, TRH-induced calcium fluorescence, antagonist mode; series mostly up to 51.3 µM. An excerpt:
National Center for Advancing Translational Sciences [NCATS]
NIH Chemical Genomics Center [NCGC]
U.S. Environmental Protection Agency [EPA]
National Institutes of Environmental Health Sciences [NIEHS]
National Toxicology Program [NTP]
U.S. Food and Drug Administration [FDA]
Thyrotropin-releasing hormone (TRH) receptor (TRHR) is a G-protein-coupled receptor which binds the tripeptide thyrotropin releasing hormone. TRHR is found in the brain and, when bound by TRH, acts (through phospholipase C) to increase intracellular inositol trisphosphate. It plays a crucial role in the anterior pituitary where it controls the synthesis and secretion of thyroid stimulating hormone and prolactin. The TRHR-Hek293 assay is a cell-based assay, and it has the potential to screen G protein-coupled receptors. A compound/drug can either activate (agonist) or suppress (antagonist) GPCRs that can be monitored by levels of intracellular calcium. In this assay, the Tox21 10K compound library was screened to identify potential TRHR antagonists.
Tox21 Assay Protocol Summary:
The TRHR-Hek293 cells were dispensed at 1500cells/4uL/well in 1536-well black-clear bottom plates using a Multidrop dispenser. After the assay plates were incubated at a 37 C/5% CO2 incubator for 18 hours, 4 uL of Dye-Loading Solution was added to each well. The plates were incubated at 37 C for 2 hours. For agonist mode, 23 nL of compounds dissolved in DMSO, positive controls or DMSO only was transferred to the assay plate by a pin tool. The fluorescence intensity in the plates was measured using FDSS 7000EX kinetic plate reader for 3 min at 1 sec intervals. For antagonist mode, 23 nL of compounds dissolved in DMSO, positive controls or DMSO only was transferred to the assay plate by a pin tool. After 5 min incubation at room temperature, 1 uL of TRH was added on the top of the cell/compound mixtures to achieve a final agonist concentration of 1 nM. The fluorescence intensity in the plates was measured using FDSS 7000EX kinetic plate reader for 3 min at 1 sec intervals. Each test compound was measured at 15 concentrations and in triplicates.
(In general: Quantitative high-throughput screening tests each substance at several concentrations.)
For the compound `Cc1cccc(C)c1NC(=O)CN1CCN(CCCC(c2ccc(F)cc2)c2ccc(F)cc2)CC1`, the Potency result was “inactive”.

For the compound `Cc1ccc(N)cc1O`, the Potency result was “inactive”. `O=C=NCc1cccc(CN=C=O)c1`: the activity, negative = inhibition was 1.76% [at 10.5 µM]. Take `C/C=C/CO`: the Potency entry is “inactive”. Same read-out and setting: the value for `S=P(N1CC1)(N1CC1)N1CC1` was “inactive”. As to `CCCCOC(=O)C(C)CC` (stereo not given), the Potency result is “inactive”.

In the case of `CCc1cccc(C)c1`, the Potency result was “inactive”. Regarding `CCCC(O)C(O)CO` (stereo not given), the Potency result was “inactive”. Still for that read-out and setting: under `O=C(O)CC(=O)O` stands “inactive”; under `CCCCCCCCC(C)=O`, “inactive”. Turning to `COC(=O)CC#N`, the Potency entry was “inactive”. Still for that read-out and setting: the value for `COC(=O)C1=C(C)NC(C)=C(C(=O)OCCCN2CCC(c3ccccc3)(c3ccccc3)CC2)C1c1cccc([N+](=O)[O-])c1` (stereo not given) was “inactive”; that for `C=C(C)CCCC` was “inactive”. Still for that read-out and setting: the value for `Brc1ccccc1-c1ccccc1` was “inactive”.

In the case of `CCC(C)c1cc([N+](=O)[O-])cc([N+](=O)[O-])c1OC(=O)OC(C)C` (stereo not given), the Potency entry is “inactive”.

For `CCCCCCCC(=O)OCC`, the Potency result was “inactive”. Still for that read-out and setting: the value for `Nc1ncnc2c1ncn2[C@@H]1O[C@H](COP(=O)(O)O)[C@@H](O)[C@H]1O` was “inactive”; that for `CCCC(C)CCC(C)=O` (stereo not given) was “inactive”; that for `Brc1ccccn1` was “inactive”.

For the compound `CN1CN(C)CN(C)C1`, the Potency result was “inactive”. With `Nc1cc(Cl)c([N+](=O)[O-])cc1O`, the Potency entry is “inactive”. On the same count and under the same terms, the value for `C1CC(COCC2CO2)CCC1COCC1CO1` (stereo not given) was “inactive”; that for `O=C(c1ccccc1)c1cc(Cl)ccc1O` was “inactive”; that for `CCCCCCCC/C=C/CCCOC(C)=O` was “inactive”. On the same count and under the same terms, under `CC(O)C#CC(C)O` (stereo not given) stands “inactive”; under `CCCCCCCCCCCCCOP(=O)(O)O`, “inactive”.

Take `CN(C)c1ccc(N=Nc2ccccc2C(=O)O)cc1`: the Potency entry was “inactive”.

Take `NC1(c2ccc(-c3nc4ccn5c(=O)[nH]nc5c4cc3-c3ccccc3)cc2)CCC1`: the Potency entry is “inactive”. Same read-out and setting: under `CO[C@H]1C=CO[C@@]2(C)Oc3c(C)c(O)c4c(O)c(cc(O)c4c3C2=O)NC(=O)/C(C)=C\C=C/[C@H](C)[C@H](O)[C@@H](C)[C@@H](O)[C@@H](C)[C@H](OC(C)=O)[C@@H]1C` stands “inactive”. In the case of `CCCCCCCC(OC)OC`, the Potency entry is “inactive”. The same measure, in the same setting: the value for `C/C=C/C(=O)Oc1c(CCCCCC(C)C)cc([N+](=O)[O-])cc1[N+](=O)[O-]` was “inactive”.

`COc1nccnc1CC(C)C`: the Potency result was “inactive”. The same measure, in the same setting: the value for `CC(=O)Nc1ccc(O)cc1` was “inactive”; that for `CC(C)N=C(N)/N=C(\N)Nc1ccc(Cl)cc1` was “inactive”. For the compound `S=C(SSSSSSC(=S)N1CCCCC1)N1CCCCC1`, the activity, negative = inhibition is -6.79% [at 10.5 µM]. As for `NC(=O)C(=O)N/N=C/c1ccc([N+](=O)[O-])o1`, the Potency entry is “inactive”. Same read-out and setting: under `O=C1Nc2ccc(Cl)cc2[C@@](C#CC2CC2)(C(F)(F)F)O1` stands “inactive”. Same read-out and setting: the value for `CC(=O)O[C@@H]1C[C@@H]2CC[C@@]1(C)C2(C)C` was “inactive”; that for `SCCCCCCCCS` was “inactive”; that for `CCc1cccc(CC)c1NC(=O)C(=O)O` was “inactive”.

The record behind these values is PubChem BioAssay (Tox21).
